Laboratory results from PubChem BioAssay.
Activity calls are given as the source filed them.

What was measured:
[1] = tested on: Plasmodium falciparum Sir2 (PF13_0152, Sir2A); test: pfSir2 binders on small-molecule microarrays, primary screen, biochemical, small-molecule microarray, 635 nm fluorescence (AID 1098); details: small-molecule microarray binding, fluorescence 635 nm; higher = more signal;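 also: score merges spot fluorescence intensity with its signal-to-noise ratio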
[2] = small-molecule microarray binders of probe aDKK1, primary screen, biochemical, biotinylated probe, 635/667 nm fluorescence (AID 1099); details: higher = more signal;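 also: score merges 667nm spot fluorescence with signal to noise across triplicate slides; reference of the scale not given here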
[3] = small-molecule microarray binders of probe aCHRDL2, primary screen, biochemical, biotinylated probe, 635/667 nm fluorescence (AID 1100); details: higher = more signal
[4] = splicing luciferase reporter signal modulators, primary screen, spliceosome inhibition project, cell-based, HEK293, splice +/- reporter (AID 1101); details: luminescence, 24 h, higher = more signal, called active from +8 up or from −8 down;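 also: HEK293 cells carrying a splicing-competent luciferase reporter gene; test concentration not given here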
[5] = target: Fibroblast growth factor 10 (Homo sapiens) (UniProt O15520); test: FGF10 binders on small-molecule microarrays, primary screen, biochemical, small-molecule microarray, 635 nm fluorescence (AID 1102); details: FGF10 binding, fluorescence 635 nm, higher = more signal
[6] = tested on: glycogen synthase kinase-3 (GSK3A per assay name; protocol says GSK3B); test: GSK3 binders on small-molecule microarrays, primary screen, biochemical, small-molecule microarray, 635 nm fluorescence, GSK3A (AID 1103); details: small-molecule microarray binding, fluorescence 635 nm; higher = more signal; also: the record names both GSK3A and GSK3B
[7] = target: Epidermal growth factor receptor (Homo sapiens) (UniProt P00533); test: EGFR binders on small-molecule microarrays, primary screen, biochemical, small-molecule microarray, 635 nm fluorescence (AID 1104); details: EGFR binding, higher = more signal;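 also: score merges 667 nm emission intensity with spot signal to noise over triplicate slides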
[8] = target: Follistatin-related protein 3 (Homo sapiens) (UniProt O95633); test: FSTL3 binders on small-molecule microarrays, primary screen, biochemical, small-molecule microarray, 635 nm fluorescence (AID 1105); details: FSTL3 binding, higher = more signal;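 also: score merges emission near 667 nm and signal to noise per printed spot across three slides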
[9] = target: Dickkopf-related protein 1 (Homo sapiens) (UniProt O94907); test: DKK1 binders on small-molecule microarrays, primary screen, biochemical, small-molecule microarray, 635 nm fluorescence scan (AID 1106); details: DKK1 binding, higher = more signal;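 also: score merges emission near 667 nm with signal to noise over three replicate slides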
[10] = tested on: Inhibin beta A chain (activin A); test: INHBA (activin A) binders on microarrays, primary screen, biochemical, small-molecule microarray, 635 nm fluorescence scan (AID 1107); details: small-molecule microarray binding, higher = more signal;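 also: mouse activin A protein probed at 4.33 µg/mL on printed slides; score merges bound-protein fluorescence near 667 nm with spot signal-to-noise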

Chain of Fibroblast growth factor 10 (Homo sapiens) (O15520 whole entry, looked up): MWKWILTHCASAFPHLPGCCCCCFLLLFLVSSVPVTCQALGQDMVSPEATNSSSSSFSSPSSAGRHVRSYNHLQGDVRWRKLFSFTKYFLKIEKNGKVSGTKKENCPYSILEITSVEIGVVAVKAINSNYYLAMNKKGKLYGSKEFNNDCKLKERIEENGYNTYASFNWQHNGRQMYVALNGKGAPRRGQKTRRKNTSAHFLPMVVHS
Chain of Dickkopf-related protein 1 (Homo sapiens) (O94907 whole entry, looked up): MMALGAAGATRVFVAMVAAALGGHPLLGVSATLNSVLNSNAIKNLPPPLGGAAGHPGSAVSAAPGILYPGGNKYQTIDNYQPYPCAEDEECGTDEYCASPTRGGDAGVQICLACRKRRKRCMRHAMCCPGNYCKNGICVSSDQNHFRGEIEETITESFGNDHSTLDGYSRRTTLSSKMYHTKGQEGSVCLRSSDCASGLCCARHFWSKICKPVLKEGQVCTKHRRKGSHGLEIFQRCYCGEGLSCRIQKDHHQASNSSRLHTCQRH
Chain of Epidermal growth factor receptor (Homo sapiens) (P00533 whole entry, looked up): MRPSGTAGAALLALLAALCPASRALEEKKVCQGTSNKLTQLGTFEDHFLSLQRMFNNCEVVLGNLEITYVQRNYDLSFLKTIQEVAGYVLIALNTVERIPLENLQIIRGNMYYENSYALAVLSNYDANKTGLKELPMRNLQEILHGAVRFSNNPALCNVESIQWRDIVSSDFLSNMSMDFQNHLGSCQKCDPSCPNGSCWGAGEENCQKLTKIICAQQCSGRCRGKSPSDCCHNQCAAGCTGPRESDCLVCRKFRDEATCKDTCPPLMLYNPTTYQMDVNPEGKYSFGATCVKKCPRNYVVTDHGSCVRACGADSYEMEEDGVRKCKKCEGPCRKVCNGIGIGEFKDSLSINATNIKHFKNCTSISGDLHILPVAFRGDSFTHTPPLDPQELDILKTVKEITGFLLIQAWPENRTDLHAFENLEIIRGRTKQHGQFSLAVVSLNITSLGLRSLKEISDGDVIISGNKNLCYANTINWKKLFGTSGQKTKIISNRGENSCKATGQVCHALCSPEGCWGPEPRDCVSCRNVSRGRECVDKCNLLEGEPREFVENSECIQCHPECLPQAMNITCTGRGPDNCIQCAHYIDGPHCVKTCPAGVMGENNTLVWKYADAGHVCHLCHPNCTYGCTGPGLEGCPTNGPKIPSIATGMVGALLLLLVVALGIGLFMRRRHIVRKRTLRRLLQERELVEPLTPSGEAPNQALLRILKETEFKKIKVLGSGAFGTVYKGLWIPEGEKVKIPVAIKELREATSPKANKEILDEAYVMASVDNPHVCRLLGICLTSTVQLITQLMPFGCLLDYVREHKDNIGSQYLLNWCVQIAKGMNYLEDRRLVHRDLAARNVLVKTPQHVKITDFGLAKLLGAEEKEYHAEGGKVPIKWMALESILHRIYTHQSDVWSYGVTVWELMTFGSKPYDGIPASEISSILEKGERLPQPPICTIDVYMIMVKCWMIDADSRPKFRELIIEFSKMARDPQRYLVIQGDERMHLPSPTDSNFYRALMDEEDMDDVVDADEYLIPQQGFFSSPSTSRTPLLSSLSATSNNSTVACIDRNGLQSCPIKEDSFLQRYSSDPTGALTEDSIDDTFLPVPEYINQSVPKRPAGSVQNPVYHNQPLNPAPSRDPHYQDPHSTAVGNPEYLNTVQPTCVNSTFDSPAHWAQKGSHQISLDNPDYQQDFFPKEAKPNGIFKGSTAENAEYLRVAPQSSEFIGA
Chain of Follistatin-related protein 3 (Homo sapiens) (O95633 whole entry, looked up): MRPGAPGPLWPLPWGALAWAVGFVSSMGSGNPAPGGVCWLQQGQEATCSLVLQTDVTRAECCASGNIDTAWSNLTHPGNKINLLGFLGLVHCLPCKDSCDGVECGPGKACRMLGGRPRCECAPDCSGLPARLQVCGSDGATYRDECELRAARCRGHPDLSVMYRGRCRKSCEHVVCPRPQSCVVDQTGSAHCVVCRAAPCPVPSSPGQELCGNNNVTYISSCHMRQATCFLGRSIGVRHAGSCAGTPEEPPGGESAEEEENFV

Structure (SMILES)	composite z-score [1]	composite z-score [2]	composite z-score [3]	z-score [4]	composite z-score [5]	composite z-score [6]	composite z-score [7]	composite z-score [8]	composite z-score [9]	composite z-score [10]
C=C(/C=C/CNS(=O)(=O)c1ccc(C)cc1)[C@H](O)[C@H]1CCCN1S(=O)(=O)c1ccccc1[N+](=O)[O-]	0.61	0.0684	0.0163	-0.112 (inactive)	0.582	0.139	0.669	0.998	0.727	0.809
CCOC(=O)C[C@H]1[C@H](OC(=O)c2ccc(C(=O)c3ccccc3)cc2)[C@@H](NC(=O)c2ccc3ccccc3c2)c2cc(OCCCO)ccc2N1C(=O)c1ccccc1	0.422	0.489	0.17	-0.072 (inactive)	0.734	0.993	0.0993	0.786	0.105	0.007
CC[C@@H]1[C@H]2C3C(=O)N(CC)C(=O)C3CC(=O)[C@H]2[C@H](c2ccc(C)cc2)N1S(=O)(=O)c1ccc(C)cc1 (stereo not given in full)	1.11	0.415	0.46	0.16 (inactive)	0.894	1.27	0.183	0.955	0.0029	0.617
COc1ccc(NC(=O)O[C@H]2[C@H](OC(=O)Nc3ccc4c(c3)OCO4)[C@@H](OC(=O)Nc3ccc4c(c3)OCO4)[C@@H](OC)O[C@@H]2CO)cc1	1.61	0.0898	0.0398	1.27 (inactive)	1.11	1.29	0.0699	0.516	0.0542	0.774
O=C1O[C@H](c2ccccc2)[C@H](c2ccccc2)N2[C@H]1[C@@H](C(=O)O)[C@]1(C(=O)Nc3ccccc31)[C@H]2c1ccc(O)cc1	0.663	-0.391	0.253	-0.531 (inactive)	0.619	-0.219	-0.552	-0.532	-0.836	-1.37
CN(C)CCCCNC(=O)[C@H]1C[C@H]2C(=O)N3CCC[C@H]3C(=O)N2[C@H]1c1ccc(O)cc1	0.0292	-1.21	-0.65	-2.27 (inactive)	-1.51	-0.0328	-0.364	0.398	-0.414	-0.984
[N-]=[N+]=NCc1ccccc1C[C@@]1(C(=O)N2CCCCC2)N=C(c2ccc(OCCCO)cc2)O[C@@H]1c1ccccc1N=[N+]=[N-]	0.679	0.885	0.689	-0.428 (inactive)	0.128	0.293	0.13	-0.16	-0.276	1.19
COCCOC(=O)N1C(=O)[C@@]2(c3ccccc31)[C@H](c1ccc(OCCO)cc1)N1[C@H](c3ccccc3)[C@H](c3ccccc3)OC(=O)[C@H]1[C@@H]2C(=O)Nc1nc2ccccc2s1	1.45	-0.223	0.414	0.579 (inactive)	0.967	0.986	0.545	0.852	0.293	0.34
COC(=O)[C@]1(CCS(=O)(=O)c2ccccc2)N=C(c2ccc(OCCCO)cc2)O[C@@H]1c1ccccc1CN=[N+]=[N-]	1.24	0.366	0.763	1.08 (inactive)	0.63	1.28	0.231	0.702	0.0636	0.681
COCCOC(=O)N1C(=O)[C@@]2(c3cc(C#Cc4ccc(OC)cc4)ccc31)[C@H](C(=O)N1CCCCCCC1)[C@H]1C(=O)O[C@H](c3ccccc3)[C@H](c3ccccc3)N1[C@@H]2c1ccc(O)cc1	0.773	1.12	0.522	-0.527 (inactive)	0.546	1.15	0.519	1.31	0.567	1.35
COCCCNC(=O)[C@@]1(Sc2ccc(C)cc2)CC(=O)N(Cc2cc(C(F)(F)F)cc(C(F)(F)F)c2)[C@@H]1c1ccc(CO)cc1	1.08	-0.0248	-0.0087	0.261 (inactive)	0.327	-0.257	-0.107	1.01	0.585	0.612
CN1C(=O)C2C=CC(C(O)C3CCCCC3)N(N3CCCCC3)C2C1=O (stereo not given)	1.15	0.429	0.833	1.77 (inactive)	1.06	0.675	0.442	1.45	0.379	0.776
CC(C)N1CC=CC23O[C@@H]4C=CCOC(=O)[C@@H]4[C@H]2C(=O)N(C(C)CO)[C@@H]3C1=O (stereo not given in full)	0.776	-0.162	0.559	0.408 (inactive)	-0.724	-1.99	-1.29	-0.93	-1.21	-0.116
CC=CC(O)C1C=CC2C(=O)N(c3ccccc3)C(=O)C2N1Nc1ccc([N+](=O)[O-])cc1 (stereo not given)	0.563	-0.0639	0.0737	0.43 (inactive)	0.455	0.464	0.496	0.501	0.113	0.896
CC(C)(C)OC(=O)CC[C@]1(C(=O)NCCN2CCOCC2)N=C(c2ccc(OCCCO)cc2)O[C@H]1c1ccccc1N=[N+]=[N-]	1.63	0.99	1.12	-1.03 (inactive)	0.177	1.17	0.303	0.361	-0.235	1.24
COC(=O)c1c(CC[C@@H](CO)NC(=O)N[C@H](Cn2cc(-c3ccccc3C)nn2)C(C)C)oc(C(C)=O)c1C(=O)OC	0.404	-0.177	-0.076	-1.71 (inactive)	0.289	-0.79	-0.937	-0.806	-0.482	-0.252
